PfHsp90 yeast 2 = growth inhibition of PfHsp90-expressing yeast, primary screen, antimalarial PfHsp90 inhibitor project, S. cerevisiae, BacTiter-Glo luminescence, single point, set 2; BacTiter-Glo ATP, 48 h; yeast lacking PDR1 and PDR3 efflux regulators; inhibition, % at 9.4 µM; 310,000 tested, 0.32% active; AID 504621, 2011;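 active = every replicate shows inhibition above about 80%, whatever the replicate mean, limit read from the data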;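 note: 0% = DMSO neutral controls and 100% = 20 µM radicicol positive controls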
NLRP3 yeast inh = NALP3 inflammasome inhibitors in reconstituted yeast, primary screen, luminescence, uHTS | Yeast reconstituted NLRP3/ASC/caspase-1, beta-gal luminescence, 24 h | inhibition, % at 10 µM | 330,000 tested, 0.39% active;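 active = inhibition of 50% or more; inactive = inhibition below 50%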;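 note: plate controls were induced DMSO wells for no effect and uninduced yeast grown without galactose for full effect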
tim10-1 inh = growth inhibitors of tim10-1 mutant yeast, primary screen, luminescence, uHTS. S. cerevisiae tim10-1 ts strain growth, BacTiter-Glo, 24 h. inhibition, % at 20 µM. 330,000 tested, 2.2% active. AID 463190, 2010;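 active = inhibition of at least 40%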;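 note: mutant grown at 25 °C; 0% = DMSO wells with yeast and 100% = wells holding no yeast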
tim23-1 inh = growth inhibitors of tim23-1 mutant yeast, primary screen, luminescence, uHTS | S. cerevisiae tim23-1 growth, BacTiter-Glo luminescence, 24 h | inhibition, % at 20 µM | 330,000 tested, 1.3% active;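 active = growth inhibition of the mutant yeast at or above 50%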;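 note: temperature-sensitive mutant grown at 25 °C; plate controls were DMSO-treated mutant yeast for no effect and medium wells lacking yeast for full effect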
NALP1 inh = NALP1 inflammasome inhibitors in reconstituted yeast, colorimetric, S. cerevisiae, triplicate retest | S. cerevisiae NALP1/ASC/caspase-1 growth, X-gal OD620, 72 h | inhibition, % at 10 µM | 280,000 tested, 0.61% active | AID 2071, 2009; in the data active = inhibition mostly above about 24%, no sharp cut-off; inactive = mostly below about 32%
TIM10 inh = growth inhibitors of isogenic TIM10 control yeast, primary screen, counter-screen for tim10-1 yeast inhibitor project, luminescence, uHTS. S. cerevisiae TIM10 strain growth, BacTiter-Glo luminescence, 24 h. inhibition, % at 10 µM. 330,000 tested, 1.4% active. AID 463195, 2010;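 active = inhibition of 40% or more at the single tested concentration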;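 note: wild-type TIM10 isogenic control strain grown at permissive 25 °C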
* marks the source's active call; other numbers are inactive results; · = no result given. This is a sample that favours compounds with a hit; in the whole collection about 4.1% have one here.

SMILES | PfHsp90 yeast 2 | NLRP3 yeast inh | tim10-1 inh | tim23-1 inh | NALP1 inh | TIM10 inh
CN(C)CCCN(C(=O)CCc1ccccc1)c1nc2ccc(Cl)cc2s1 | 9 | 26 | -31 | -8 | 64* | 27
CCOC(=O)CN(C(=O)COC(=O)C1=NNC(=O)CC1)c1ccc(F)cc1 | 0 | 18 | -2 | 9 | · | -5
COc1ccc(CNC(=O)C(=O)NCc2cccnc2)cc1 | 2 | 18 | -5 | 1 | 28* | 2
CC(=NNc1nc2ccccc2s1)c1ncccn1 | 115* | · | · | · | · | ·
CCOc1cc(C(=O)NC2CC(C)(C)NC(C)(C)C2)cc(OCC)c1OCC | -3 | 7 | 1 | 5 | 10 | 5
CCOC(=O)c1[nH]c2ccc(F)cc2c1NC(=O)C(C)N1CCc2cc(OC)c(OC)cc2C1 (stereo not drawn) | · | -8 | 27 | 13 | 31* | 24
COc1ccc(NC(=O)C2CCCN2S(=O)(=O)c2cccc3cccnc23)c(OC)c1 (stereo not drawn) | 102* | -4 | -28 | 0 | 21 | -61
CCOC(=O)c1cccc(NS(=O)(=O)Cc2ccccc2)c1 | -41 | 10 | 6 | 12 | 44* | 2
Cc1ccc(NC(=O)CCc2nnc3ccc(N4CCC(C)CC4)nn23)nc1 | 11 | 4 | 15 | 12 | 8 | 24
C=CCN1C(=O)c2oc3ccccc3c(=O)c2C1c1ccc(O)c(OC)c1 (stereo not drawn) | 3 | 6 | 6 | 11 | 38* | -4
CCCCOC(=O)c1ccc(NC(=S)NC(=O)c2ccco2)cc1 | -3 | 22 | 19 | 18 | 8 | 14
COc1ccc(C2CC(=O)C(C=NCCCO)=C(O)C2)cc1 (stereo not drawn) | -12 | 3 | 5 | 11 | 5 | 4
CC(C)N1CCN(c2ccc(OC[C@H]3CO[C@](Cn4cncn4)(c4ccc(Cl)cc4Cl)O3)cc2)CC1 | 101* | 22 | -53 | -161 | · | -98
CN(C)c1ccc(-c2cc(O)c3ncccc3c2)cc1 | 101* | 22 | 19 | 5 | · | -8
Cc1ccc(C(=O)N2CCN(S(=O)(=O)c3sc(C(=O)O)c(C)c3C(=O)O)CC2)s1 | -4 | 1 | 0 | 5 | · | -2
O=C(Nc1ccccc1O)c1cccc(S(=O)(=O)Nc2ccccc2O)c1 | 6 | 1 | -27 | 15 | · | -11
O=C(c1c[nH]c2ccccc12)C(Cl)c1ccccc1 (stereo not drawn) | -1 | 33 | 31 | 38 | 45* | 35
COC(=O)c1ccccc1NC(=S)NC(=O)c1ccccc1 | 14 | 5 | 14 | 34 | 8 | 37
Nc1nccnc1C(=O)OCC(=O)c1ccc[nH]1 | · | 12 | 18 | 3 | · | 5
COCCNC(=S)N(c1ccccc1)C(C)C | 9 | -2 | 5 | 14 | 40* | 3
CCN1CCN(CC(=O)N2N=C(c3ccc(OC)cc3)CC2c2ccc(OC)cc2)C(=O)C1=O (stereo not drawn) | · | -4 | 8 | 10 | 20* | -8
Cc1ccc(O)c(CCc2ccc(O)cc2)n1 | 17 | 5 | 5 | 17 | 8 | -21
CCOC(=O)Cc1csc(NC(=O)c2cccs2)n1 | · | 28 | -7 | 16 | 21 | 4
CCCCn1c(=O)[nH]c(=O)c2c1nc(-c1ccccc1OC(F)F)n2C | 7 | 12 | -9 | -18 | 10 | 12
COCCNC(=O)C(c1ccc(O)cc1)N(Cc1cccs1)C(=O)CCC(=O)Nc1ccccn1 (stereo not drawn) | -57 | 10 | 2 | 14 | 21 | -14
CN(C(=O)COC(=O)c1cc([N+](=O)[O-])ccc1Sc1ccccc1)C1CCS(=O)(=O)C1 (stereo not drawn) | -12 | 21 | 21 | 14 | 28* | 1
CN(C)/C=C/C(=O)c1ccc2noc(-c3ccccc3)c2c1 | 106* | 21 | 32 | 25 | 17 | 19
Cc1cccc(C)c1NC(=O)C1CCCN(CCCc2ccccc2)C1 (stereo not drawn) | 27 | · | · | · | 42* | ·
O=C(c1ccccc1Cl)N1CCN(Cc2ccc3c(c2)OCO3)CC1 | -4 | 8 | -15 | 0 | 11 | -2
COc1cc(C2SCC(=O)N2c2c(C)n(C)n(-c3ccccc3)c2=O)ccc1O (stereo not drawn) | 7 | 4 | -10 | -5 | 38* | -5

From PubChem
